The values below come from publication PMC5540273 (PLoS ONE, 2017).

Test systems include DAPK2; DAPK3; DDR1; DDR2; DMPK; DYRK1A; DYRK1B; DYRK2; EGFR; EIF2AK1; EPHA1; EPHA2; EPHA3.
What all share (details): concentration: 1 μM, replicates: in singlicate; n = 1
A further assay relates to T1, DCAMKL1.
T1 construct: gene DCLK1

In the next assay the test system is T2, DCAMKL2.
T2 construct: gene DCLK2

The next assay deals with T3, DCAMKL3.
T3 construct: gene DCLK3

In a further assay the test system is T4, DLK.
T4 construct: gene MAP3K12

Another assay deals with T5, DMPK2.
T5 construct: gene CDC42BPG

The subject of a further assay is T6, DRAK1.
T6 construct: gene STK17A

For a further assay, the system named is T7, DRAK2.
T7 construct: gene STK17B
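Also: KINOMEscan kinase panel screen.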

As for `Cc1ccc(C(=O)Nc2ccc(Nc3ccnc4cc(-c5ccccn5)ccc34)cc2O)cc1.Cl` [GW440146], the “%Inh” value in the assay with DAPK2 is given as 0%; in the assay with DAPK3 it was 13%; with DCAMKL1, 0%; with DCAMKL2, 0%; in the assay with DCAMKL3, 16%; in the assay on DDR1, 12%. Further, the “%Inh” value in the assay on DDR2 is reported as 10%; in the assay on DLK, 47%; with DMPK2, 0%; in the assay on DMPK, 0%; with DRAK1, 0%; in the assay with DRAK2, 11%. Moreover, the “%Inh” value in the assay with DYRK1A is 18%; in the assay with DYRK1B, 0%; in the assay with DYRK2 it was 0%; in the assay with EGFR, 32%; with EIF2AK1, 0%; in the assay on EPHA1 it was 4%. For the same compound, the “%Inh” value in the assay on EPHA2 and in the assay on EPHA3 was 0% in each case.

Consider `Cl.c1ccc(-c2n[nH]cc2-c2ccnc(-c3ccc(CN4CCOCC4)cc3)c2)nc1` [GW776245], for which the “%Inh” value with DAPK2 amounted to 12%; in the assay with DAPK3, 4%; with DCAMKL1 it was 38%; in the assay on DCAMKL2, 16%; in the assay on DCAMKL3 it was 12%; with DDR1, 0%. Moreover, the “%Inh” value in the assay with DDR2 was 34%; with DLK it was 0%; with DMPK2, 9%; with DMPK, 0%; in the assay with DRAK1, 0%; in the assay with DRAK2, 20%. Also, the “%Inh” value stood at 0% in the assay with DYRK1A; 0% in the assay with DYRK1B; 0% in the assay on DYRK2; 34% in the assay with EGFR; 0% in the assay on EIF2AK1; 7% in the assay with EPHA1. In addition, the “%Inh” value is given as 6% with EPHA2 and 1% in the assay on EPHA3.

Consider `Cn1ccc2ncnc(Oc3ccc(NC(=O)Nc4ccccc4)cc3)c21`, for which the “%Inh” value in the assay with DAPK2 came to 0%; in the assay with DAPK3 it was 0%; in the assay with DCAMKL1, 23%; in the assay on DCAMKL2 it was 0%; with DCAMKL3, 0%; in the assay with DDR1, 63%. The “%Inh” value with DDR2 amounted to 74%; in the assay on DLK, 0%; with DMPK2, 0%; in the assay with DMPK, 0%; in the assay on DRAK1, 0%; in the assay on DRAK2, 0%. Moreover, the “%Inh” value stood at 6% with DYRK1A; 40% in the assay with DYRK1B; 0% in the assay on DYRK2; 3% in the assay with EGFR; 22% with EIF2AK1; 7% in the assay on EPHA1. The “%Inh” value with EPHA2 and with EPHA3 was 0% throughout.

As to `Cn1cncc1-c1ccc2ncnc(Nc3ccc(OCc4ccccc4)cc3)c2c1` [GW320571], the “%Inh” value was determined as 0% in the assay with DAPK2; 56% in the assay with DAPK3; 0% in the assay on DCAMKL1; 0% in the assay on DCAMKL2; 31% in the assay on DCAMKL3; 18% in the assay with DDR1. Further, the “%Inh” value was found to be 4% with DDR2; 35% in the assay on DLK; 0% with DMPK2; 9% in the assay with DMPK; 6% with DRAK1; 0% in the assay on DRAK2. For the same compound, the “%Inh” value is recorded as 12% with DYRK1A; 3% with DYRK1B; 0% with DYRK2; 99.3% with EGFR; 96.7% with EIF2AK1; 25% in the assay on EPHA1. Also, the “%Inh” value with EPHA2 was found to be 17%; in the assay on EPHA3, 0%.

For the compound `COc1cc2nccc(Nc3ccc(NC(=O)c4ccc(C)cc4)c(O)c3)c2cc1OC.Cl` [GW440132], the “%Inh” value with DAPK2 is 8%; in the assay with DAPK3, 19%; in the assay with DCAMKL1, 8%; in the assay with DCAMKL2 it was 7%; with DCAMKL3, 16%; in the assay on DDR1, 0%. In addition, the “%Inh” value in the assay with DDR2 is 5%; in the assay with DLK it was 6%; in the assay on DMPK2, 0%; in the assay on DMPK, 0%; with DRAK1, 0%; in the assay on DRAK2 it was 0%. For the same compound, the “%Inh” value amounted to 11% with DYRK1A; 7% with DYRK1B; 18% with DYRK2; 0% in the assay on EGFR; 0% in the assay with EIF2AK1; 17% with EPHA1. In addition, the “%Inh” value in the assay with EPHA2 stood at 8%; in the assay on EPHA3, 0%.

Take `Cc1cccc(-c2cc(Nc3ccncc3)c3ccccc3n2)n1` [GSK223675]: the “%Inh” value in the assay with DAPK2 was 0%; in the assay on DAPK3 it was 9%; in the assay with DCAMKL1 it was 3%; in the assay on DCAMKL2 it was 0%; with DCAMKL3 it was 1%; with DDR1, 9%. In addition, the “%Inh” value with DDR2 is 0%; in the assay on DLK, 0%; in the assay on DMPK2, 7%; in the assay on DMPK, 0%; in the assay on DRAK1, 0%; in the assay on DRAK2, 0%. Besides, the “%Inh” value in the assay with DYRK1A is given as 8%; in the assay with DYRK1B, 0%; with DYRK2, 18%; in the assay on EGFR, 17%; in the assay with EIF2AK1 it was 0%; in the assay with EPHA1, 4%. The “%Inh” value in the assay on EPHA2 and in the assay with EPHA3 was 0% each time.

For the compound `CC1=C(C(=O)Nc2cc3cn[nH]c3cc2F)C(c2ccc(C(F)(F)F)cc2)CC(=O)N1` (centres unmarked) [GSK429286], the “%Inh” value in the assay with DAPK2 is 0%; with DAPK3, 24%; in the assay with DCAMKL1, 4%; in the assay with DCAMKL2 it was 7%; in the assay with DCAMKL3 it was 39%; with DDR1, 3%. Moreover, the “%Inh” value with DDR2 came out at 0%; in the assay with DLK, 0%; in the assay with DMPK2, 0%; in the assay with DMPK, 0%; with DRAK1 it was 0%; with DRAK2, 12%. The “%Inh” value in the assay with DYRK1A is 21%; in the assay on DYRK1B it was 0%; in the assay with DYRK2, 0%; in the assay with EGFR, 33%; with EIF2AK1 it was 0%; in the assay on EPHA1, 22%. Further, the “%Inh” value in the assay with EPHA2 amounted to 14%; in the assay on EPHA3, 0%.

Consider `Cc1c(Cn2ccn3c(=O)cc(N4CCOCC4)nc23)cccc1C(F)(F)F` [GSK2289044], for which the “%Inh” value is on record as 12% in the assay with DAPK2; 12% in the assay on DAPK3; 3% with DCAMKL1; 0% in the assay with DCAMKL2; 13% in the assay on DCAMKL3; 0% in the assay with DDR1. Further, the “%Inh” value in the assay with DDR2 was 8%; in the assay on DLK, 0%; in the assay on DMPK2 it was 0%; in the assay on DMPK, 64%; with DRAK1, 0%; in the assay with DRAK2, 0%. Also, the “%Inh” value in the assay with DYRK1A stood at 10%; with DYRK1B it was 21%; in the assay with DYRK2, 14%; with EGFR it was 40%; with EIF2AK1 it was 2%; in the assay with EPHA1, 9%. Besides, the “%Inh” value is 13% with EPHA2 and 27% in the assay on EPHA3.

As to `Cc1ccc(NC(=O)Nc2cc(C(C)(C)C)nn2-c2ccccc2)cc1` [GSK1014915], the “%Inh” value is on record as 0% with DAPK2; 18% in the assay on DAPK3; 2% in the assay on DCAMKL1; 25% in the assay on DCAMKL2; 5% with DCAMKL3; 90.7% with DDR1. In addition, the “%Inh” value stood at 88% with DDR2; 18% with DLK; 0% in the assay with DMPK2; 3% with DMPK; 0% in the assay with DRAK1; 1% in the assay on DRAK2. Further, the “%Inh” value with DYRK1A was found to be 33%; in the assay with DYRK1B it was 11%; in the assay on DYRK2, 3%; with EGFR, 38%; in the assay with EIF2AK1 it was 0%; in the assay with EPHA1, 7%. For the same compound, the entries for the “%Inh” value in the assay with EPHA2 and in the assay on EPHA3 were 7% and 0%, respectively.

For `Cl.Oc1ccc(-c2nc(-c3ccccc3)[nH]c2-c2ccncc2)cc1` [SB-428218], the “%Inh” value with DAPK2 worked out at 0%; in the assay on DAPK3 it was 31%; in the assay on DCAMKL1, 6%; in the assay with DCAMKL2, 15%; in the assay on DCAMKL3 it was 7%; with DDR1, 9%. Also, the “%Inh” value with DDR2 was found to be 59%; with DLK, 58%; in the assay on DMPK2, 0%; with DMPK, 0%; with DRAK1, 0%; in the assay on DRAK2, 0%. Besides, the “%Inh” value was determined as 17% in the assay with DYRK1A; 0% in the assay with DYRK1B; 0% in the assay on DYRK2; 31% with EGFR; 5% with EIF2AK1; 55% with EPHA1. Besides, the “%Inh” value is listed as 1% with EPHA2 and 0% with EPHA3.
